{"source": "PubChem BioAssay AID624396", "about": "(The Scripps Research Institute Molecular Screening Center, 2012)", "system": "MCL1 1780", "test": "apoptosis induction in cancer cell lines, late-stage follow-up, mechanism study for MCL1-BIM inhibitor project, imaging, DAPI staining, cell line panel, probe (AID 624396)", "conditions": "DAPI nuclear morphology, at 25 µM, stronger effect = higher value", "note": "Active and inactive are the calls of the source.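 How the source made its calls: active means over 15% of cells apoptotic at 25 µM, or half-maximal dose of 10 µM or lower; inactive means the rest.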", "data": [{"compound": "CCN1CCN(C(c2ccc(C(F)(F)F)cc2)c2ccc3cccnc3c2O)CC1", "note": "(stereo unspecified)", "values": [{"measurement": "apoptosis", "value": "99% (active)"}]}]}
